# Nrf2 inh = blocks Nrf2 signaling; A549 ARE-Fluc reporter, luciferase luminescence, 18-24 h; Potency, µM (top dose mostly 46 µM), hits mostly inhibitors; hit rate 2.1% among 360,000; AID 504444; also: nearly all actives have a fitted effect of over 60% in size
#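 A549 ARE_Fluc cells (5000/well, 5% FBS OPTI-MEM) pre-incubated 2 h, then treated with compounds 18-24 h at 37C/5% CO2 in concentration-response. CellTiter-Fluor viability read first; BugLite luciferase luminescence after 15 min at room temperature gives Nrf2 activity.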
# ATXN2 expr inh = ATXN2 expression inhibition. HEK-293 ATXN2-luciferase reporter, luminescence, 24 h. Potency, µM (titrated, usually from 57 µM), actives largely listed as inhibitors. hit rate 0.72% among 360,000. AID 1745845; also: nearly all actives have a fitted effect of over 55% in size
#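 ATXN2-luciferase reporter cells (luciferase flanked by upstream and downstream ATXN2 gene portions) were treated 24 h at 37 °C with compounds at up to 57 uM. SteadyGlo luminescence gave expression; GF-AFC fluorescence gave viability.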
# ATXN viability = cell viability loss in ATXN counter-screen; hit rate 0.49% among 400,000; S2 cells (HEK-293 line with an ATXN2-luciferase reporter) viability, CellTiter-Fluor protease fluorescence, 24 h; Potency, µM (series often up to 56.7 µM), usual class: cytotoxic; also: nearly all actives have a fitted effect of over 40% in size
# A549 viability = kills or reduces viability of A549 cells in Nrf2 counter-screen | AID 504648 | A549 ARE-Fluc cells, CellTiter-Fluor viability, 18-24 h | hit rate 0.16% among 390,000 | Potency, µM (top dose mostly 46 µM), actives largely listed as inhibitors
#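 A549 ARE-Fluc cells in 5% FBS OPTI-MEM, 5000 cells/well, rested 2 h then exposed to compounds in concentration-response for 18-24 h at 37 °C. Viability by CellTiter-Fluor fluorescence (Ex 405/Em 525) after 30 min; luciferase luminescence (BugLite, 15 min, RT) read afterwards.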
# TGFb SMAD3 inh = TGF-b pathway inhibition | HepG2 CAGA-GFP TGF-b/SMAD3 reporter, GFP fluorescence, 18 h; TGF-beta stimulated, 500 pg/mL final | Potency, µM (top dose mostly 46.1 µM), most hits filed as inhibitors | hit rate 1.2% among 410,000; also: nearly all actives have a fitted effect of over 65% in size
#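 HEPG2 CAGA-GFP, 1000 cells/well; 2 h settle, 37 C; cpd via pin tool; TGF-b 500 pg/mL final; 18 h, 37 C; GFP imaging ex488/em500-530; %Activity normalised to -TGF-b and +DMSO controls; CRC fit, curve class.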
# HepG2 tox = kills HepG2 cells in TGF-b inhibitor counter-screen; HepG2 CAGA-GFP viability, ATP luminescence, 18 h; Potency, µM (top dose mostly 46.1 µM), actives largely listed as cytotoxic; hit rate 0.76% among 410,000; AID 588856
#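 HepG2 CAGA-GFP cells (1000/well, DMEM with 1% FBS) received compound, then TGF-beta at 500 pg/mL final, and were incubated 18 hours at 37 degrees C. Viability was read by CellTiter-Glo luminescence. Media-only wells were set as complete cell-killing and DMSO as no toxicity.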
# Hits are given with their value; . = inactive; ? = inconclusive; / = no result given; [ ] = remark or other dose. Compounds with a hit are over-represented: about 3.8% of the library has one in this group of screens. Calls follow the shape of the dose curve; as a rule, active = well fitted curve in the direction sought with a large enough effect; inconclusive = small, poorly fitted or top-dose-only effect, or another doubt; inactive = no such curve, though single readings can be large; an effect the other way counts as inactive or inconclusive.
SMILES,Nrf2 inh,ATXN2 expr inh,ATXN viability,A549 viability,TGFb SMAD3 inh,HepG2 tox
Cc1nn(-c2ccccc2)c(C)c1/C=N/NC(=O)c1cc(C23CC4CC(CC(C4)C2)C3)[nH]n1,13µM,.,?,?,?,.
Cc1nc2nncn2c(NCc2ccc(F)cc2)c1C,8.2µM,.,.,.,?,.
CCC1(c2ccccc2)NC(=O)N(CC(=O)Nc2ccc(OC)nc2)C1=O (centres undefined),.,.,.,.,.,.
CCc1ccc(NC(=O)CN(c2ccc(Cl)cc2)S(=O)(=O)c2ccsc2C(=O)OC)cc1,.,.,.,.,7.1µM,.
CCCCCn1c(=O)[nH]c2cc(C(=O)N3CCN(c4ccc(C(C)=O)cc4)CC3)ccc2c1=O,20.6µM,?,.,.,.,.
Cc1ccc(S(=O)(=O)CC2CSc3nc(N)cc(=O)n32)cc1 (centres undefined),.,.,.,.,.,.
CC(C)(C)OC(=O)NCCCCCNC(=O)c1[nH]cnc1C(=O)Nc1ccc(Cl)cc1,16.4µM,?,?,?,?,17.8µM
CN(C)c1ccc2nc3ccc(=O)cc-3sc2c1,/,/,.,/,?,.
CC(C)(C)c1ccc(-c2nc(-c3ccncc3)no2)cc1,?,.,.,.,16µM,10µM
Cc1nc2sc(C(N)=O)c(N)c2c(-c2ccc(Br)cc2)c1C(=O)Nc1ccc(Cl)cc1,.[9.27 µM],32µM,?,.,?,.
Cc1cc(NC(=O)c2cncc(Br)c2)ccc1NC(=O)c1cc2ccccc2o1,13µM,?,15.8µM,?,.,.
COc1cccc(C2c3c(ncn(-c4cccc(OC)c4)c3=N)Oc3ccc4ccccc4c32)c1 (centres undefined),.,/,/,.,/,/
Cc1cscc1-c1cc2nc(NCCCN(C)C)n(C)c(=O)c2s1,/,.,.,/,.,.
Cc1cnc2c3c(cc(Cl)c2c1)-c1ccccc1S(=O)(=O)N3,6.5µM,/,/,16µM,4µM,.
CC(=O)NC1(NC(C)=O)CCN(C)CC1,.,.,.,.,.,.
O=C(Nc1nnc(SCc2ccc(F)cc2)s1)C1Cc2ccccc2CN1C(=O)c1ccco1 (centres undefined),16µM,.,.,?,.,.
O=C(Nc1ccc(S(=O)(=O)N2CCCC2)cc1)c1ccc(F)cc1,.,.,.,.,.,.
Cn1c2ccccc2c2nnc(SCCOc3ccccc3)nc21,5.2µM,/,/,.,.,.
Cc1ccc(Cl)c2sc(NC(=O)C3CC3)nc12,.,.,.,.,?,11µM
Cc1ccc(NC(=O)Cn2c(=O)cc(-c3ccccc3)c3c(C)nn(C)c32)c(Cl)c1,.,.,.,.,.,.
CC(=O)O/N=C/c1c(N2CCOCC2)n(C)c2ccccc12,6.5µM,?,?,/,.,.
NC(Cc1ccc(Cl)cc1)c1csc(NC(=O)Nc2ccccc2-c2ccccc2)n1 (centres undefined),/,?,.,/,?,.
C/C(=N\Nc1ccccn1)c1ccc(C(C)C)cc1,?,.,.,.,13µM,.
CN(C)N=Nc1nc[nH]c1C(N)=O,.,?,.,.,.,.
COCCn1c(=O)[nH]c2cc(C(=O)N3CCN(Cc4ccc5c(c4)OCO5)CC3)ccc2c1=O,11.6µM,.,.,.,.,.
SMILES,Nrf2 inh,ATXN2 expr inh,ATXN viability,A549 viability,TGFb SMAD3 inh,HepG2 tox
C[C@@H]1CN([C@@H](C)CO)C(=O)c2cc(/C=C/c3ccccc3)cnc2O[C@@H]1CN(C)S(=O)(=O)c1ccc(F)cc1,/,.,.,/,.,.
CC(=O)c1c(C)[nH]c(C(=O)OCC(=O)Nc2ccc([N+](=O)[O-])cc2Cl)c1C,.,.,?,.,.,.
CCc1nnc(NC(=O)Cc2ccc(S(=O)(=O)N3CCCCC3)cc2)s1,21µM,.,.,.,.,.
O=[N+]([O-])c1ccc(S(=O)(=O)NCCN2CCOCC2)cc1,.,.,.,.,.,.
O=C(Cn1cc(S(=O)(=O)Cc2ccccc2Cl)c2ccccc21)Nc1cccc(C(F)(F)F)c1,?,/,/,?,?,16µM
CC(=O)[C@]1(O)Cc2c(O)c3c(c(O)c2[C@@H](O[C@H]2C[C@H](N)[C@@H](O)[C@H](C)O2)C1)C(=O)c1ccccc1C3=O,/,0.14µM,/,/,/,/
CCOC(=O)c1ccc(N2C(=O)c3[nH]nc(-c4ccc(OC)cc4)c3C2c2ccccc2Cl)cc1 (centres undefined),.,.,.,.,.,.
COc1ccc(N2CCN(C(=O)c3cc(-c4ccc(F)cc4)[nH]c3C)CC2)cc1,.,.,.,.,?,.

# Source: PubChem BioAssay (National Center for Advancing Translational Sciences (NCATS))
